We go through 19 compounds from PubChem BioAssay AID934 (National Center for Advancing Translational Sciences (NCATS), 2007).

Inconclusive results are not listed. A number with no mark means an inactive call. Active and inactive are the calls of the source. Calls come from the whole dose curve; as a rule, active = well fitted activation curve with a large enough effect; inconclusive = small, poorly fitted or top-dose-only effect; inactive = flat fitted curve, though single readings scatter.

A short description of this assay: Parental Cell Counter Screen for Stat Signaling Pathway Assay. The following applies: ME-180 (cervical carcinoma) parental cells, blue fluorescence artefact counter-screen; series mostly up to 38.3 µM; activity (fluorescence increase): at the top concentration. Put shortly:
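Parental ME-180 cells (no SIE-bla reporter) plated overnight at 37 C, then given compound plus IL-6 at 40 pM final for 5 hr at 37 C. LiveBLAzer beta-lactamase substrate added for 2.5 hr at room temperature; fluorescence read at 460 and 530 nm emission with 405 nm excitation.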
A general note: A counterscreen serves to expose hits that act by an unwanted route or on another target.
Consider `Fc1ccc2[nH]c3c(N4CCN(Cc5ccc6c(c5)OCO6)CC4)ncnc3c2c1`, for which the “activity (fluorescence increase)” value is 12%. For `Cn1c(NCc2ccccc2)nc2c1c(=O)n(Cc1ccc(Br)cc1)c(=O)n2C`, the “activity (fluorescence increase)” value is 13.9%.

Regarding `NS(=O)(=O)c1ccc(N=Nc2cc3ccccc3c(C(=O)O)c2O)cc1`, the “activity (fluorescence increase)” value was 4.72%. On the same count and under the same terms, in the case of `O=c1c(O)c(-c2ccc(O)cc2)oc2cc(O)ccc12` it was 9.35%; in that of `Nc1ncnc2c1ncn2[C@@H]1O[C@H](CO)[C@@H](O)[C@H]1O`, 1.85%.

Consider `CC(C)(C)C1CCC2(CC1)C(C#N)=C(SCC(=O)Nc1ccccc1)NC(=O)C2C#N` (centres undefined), for which the “activity (fluorescence increase)” value is 24.1%. The same measure, in the same setting: the result for `CC(C)(C)c1nnc2sc(SCC(=O)c3ccccc3)nn2c1=O` reads 13.9%. In the case of `Cc1cc(=O)oc2c(CN3CCCCC3)c(O)c(Cl)cc12`, the Potency is 10 µM (active). For `O=C1CC(N(O)C2CC(=O)N(Cc3ccccc3)C2=O)C(=O)N1Cc1ccccc1` (centres undefined), the “activity (fluorescence increase)” value is 21.3%. `CC(C)C[C@H]1C(=O)N2CCC[C@H]2[C@]2(O)O[C@](NC(=O)[C@@H]3C=C4c5cccc6[nH]c(Br)c(c56)CC4N(C)C3)(C(C)C)C(=O)N12` (some centres undefined): the “activity (fluorescence increase)” value is 11.1%. In the case of `ClC(=Nc1cccc2ccccc12)N(c1ccccc1)c1ccccc1`, the “activity (fluorescence increase)” value was 7.48%. In the case of `COc1cc(-c2nn3c(COc4ccccc4)nnc3s2)cc(OC)c1OC`, the “activity (fluorescence increase)” value is 8.33%. For `COc1cc2nc(-c3ccccc3)nc(N3CCCC3)c2cc1OC`, the “activity (fluorescence increase)” value was 4.63%. Still for that read-out and setting: the result for `Clc1ccc(-c2nnc3sc(Cc4cccs4)nn23)cc1` reads 4.63%.

With `N=C(N)SCc1cccc2c(=O)cc(-c3ccccc3)oc12`, the “activity (fluorescence increase)” value is 8.49%. On the same count and under the same terms, in the case of `O=C(Oc1oc(-c2ccco2)nc1C=Nc1ccccc1)c1ccoc1` it was 3.7%; in that of `CCN(CC)CCNc1ccc(CO)c2sc3ccccc3c(=O)c12`, -13.1%. On the same count and under the same terms, the result for `CCC(=O)Nc1nc(C)c(Oc2ccccc2)c(=O)[nH]1` reads 1.85%; that for `Cn1c(N2CCN(c3ccccn3)CC2)nc2c1c(=O)n(Cc1ccc(Cl)cc1)c(=O)n2C`, 13.9%.
